PubChem BioAssay (NCI)
This is part of a sample that, as a whole, favours compounds with a hit. Of some 83,000 tested, about 20% had one in any assay.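 Compound tested at a single concentration for 48 hours in 96-well plates; a percent growth value below 10 was scored as active.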 Unmarked numbers belong to inactive results. Calls of active or inactive are those of the source.

Tests used:
Experiment in all cases: NCI-60 one-dose screen, 48 h (100 = growth as untreated, 0 = no growth, -100 = all killed)
Details in all cases: 10 µM unless noted
HCT-15 colon = system: HCT-15 colon
HT29 colon = system: HT29 colon
SNB-75 CNS = system: SNB-75 CNS
SNB-19 CNS = system: SNB-19 CNS
U251 CNS = system: U251 CNS
PC-3 prostate = system: PC-3 prostate
SK-MEL-5 melanoma = system: SK-MEL-5 melanoma
UACC-62 melanoma = system: UACC-62 melanoma
LOX IMVI melanoma = system: LOX IMVI melanoma
SK-MEL-28 melanoma = system: SK-MEL-28 melanoma
SK-MEL-2 melanoma = system: SK-MEL-2 melanoma
EKVX NSCLC = system: EKVX NSCLC
SN12C renal = system: SN12C renal
UO-31 renal = system: UO-31 renal
TK-10 renal = system: TK-10 renal
ACHN renal = system: ACHN renal
CAKI-1 renal = system: CAKI-1 renal
A498 renal = system: A498 renal
CCRF-CEM leukemia = system: CCRF-CEM leukemia
MOLT-4 leukemia = system: MOLT-4 leukemia

SMILES	growth (HCT-15 colon)	growth (HT29 colon)	growth (SNB-75 CNS)	growth (SNB-19 CNS)	growth (U251 CNS)	growth (PC-3 prostate)	growth (SK-MEL-5 melanoma)	growth (UACC-62 melanoma)	growth (LOX IMVI melanoma)	growth (SK-MEL-28 melanoma)	growth (SK-MEL-2 melanoma)	growth (EKVX NSCLC)	growth (SN12C renal)	growth (UO-31 renal)	growth (TK-10 renal)	growth (ACHN renal)	growth (CAKI-1 renal)	growth (A498 renal)	growth (CCRF-CEM leukemia)	growth (MOLT-4 leukemia)
CC(=O)c1c(/C=C/c2ccc(C)cc2)c2ccccc2[nH]c1=O	102%	105%	73.7%	73.5%	86%	81.2%	95.9%	80.7%	84.7%	110%	107%	95.1%	83.2%	49.6%	106%	91%	67.6%	81.2%	105%	
O=c1n(C2OC(CO)C(O)C2O)ccc2nccn12 (centres undefined)	105%	108%	95.5%	114%	99%	104%	114%	111%	111%	113%	126%	108%	107%	99.8%	122%	104%	102%	95.8%	99.5%	97.9%
COCCn1cc(-c2nc(-c3cc4cccnc4n3C)cs2)c2cc(OC)ccc21	32.1%	48.2%	47.7%	87.4%	59%	16.1%	26.7%	61.7%	38.2%	88.3%	56.3%	24.8%	73%	51%	19.5%	64.2%	74.5%	46.6%	28.8%	
C#Cc1cccc(Nc2ncnc3ccc(-c4cnc(Cl)c(NS(C)(=O)=O)c4)cc23)c1	-32.2% (active)	-21.1% (active)	-21.8% (active)	-24.3% (active)	-61.6% (active)	-7.01% (active)	-95.6% (active)	-67.9% (active)	-53.4% (active)	-12.1% (active)	-73.6% (active)	-46.3% (active)	3.41% (active)	-80.8% (active)	-72.8% (active)	13.4%	-31.9% (active)	-76.8% (active)	7.99% (active)	
COc1ccc(Nc2nc(Nc3cc(C)[nH]n3)c3cc(OC)c(OC)cc3n2)cc1	-83.1% [20 µM] (active)	-61.2% [20 µM] (active)	-94.5% [20 µM] (active)	-99.2% [20 µM] (active)	-69.8% [20 µM] (active)	-80.7% [20 µM] (active)	-84.7% [20 µM] (active)	-98.9% [20 µM] (active)	-92.6% [20 µM] (active)	-95.9% [20 µM] (active)	-68.6% [20 µM] (active)	-79.5% [20 µM] (active)	-90.4% [20 µM] (active)	-100% [20 µM] (active)	-86.6% [20 µM] (active)	-100% [20 µM] (active)	-100% [20 µM] (active)	-98.7% [20 µM] (active)	-38.9% [20 µM] (active)	-57.1% [20 µM] (active)
O=c1c(/C=C/c2c(O)ccc3ccccc23)nnc2sc(-c3cccc([N+](=O)[O-])c3)nn12	29.1%	88.8%	51.7%	50%	0.449% (active)	52.7%	65.2%	32.5%	33.7%	54.1%	79.2%	54.4%	45.9%	20.1%	83.1%	31.7%	24.9%	50.5%	18.6%	
Cc1ccc(S(=O)(=O)c2nc(-c3ccccc3)oc2S(C)=O)cc1 (centres undefined)	-53.1% (active)	-31.8% (active)	66.7%	68.9%	45.1%	22.3%	44.4%	50.6%	-87.7% (active)	-63.2% (active)	50.3%	55.6%	40.2%	-80.5% (active)	-94.8% (active)	-99.2% (active)	-98.4% (active)	75.9%	-41% (active)	
Nc1ncc(-c2ccc3ncnc(N4CCc5ccc(Cl)cc54)c3c2)cn1	7.19% (active)	1.74% (active)	-11.6% (active)	14.1%	9.31% (active)	8.82% (active)	-52.2% (active)	-23.6% (active)	1.27% (active)	-6.35% (active)	-53.3% (active)	2.36% (active)	7.41% (active)	-21.7% (active)	-30.3% (active)	3.09% (active)	5.95% (active)	-55.2% (active)	4.45% (active)	
